Compound activity deposited in PubChem BioAssay by National Center for Advancing Translational Sciences (NCATS).
CtBP-E1A inh – qHTS Assay for Inhibitors of the CtBP/E1A Interaction; CtBP / adenovirus E1A interaction (AlphaScreen); AlphaScreen GST-E1A/His-CtBP binding, 1536-well; stronger effect = lower value; activity change, % (test concentration not listed); hit rate 0.49% among 340,000; in the data active means activity change below about -65%; inconclusive means mostly about -30% to -63%
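Protein mix (5X: 125 nM each GST-E1A, His-CtBP) was incubated with pinned compound 2 h at 37 deg C in dark, in 50 mM Tris pH 8.0 buffer with 300 mM NaCl. Glutathione donor and nickel acceptor beads followed; AlphaScreen signal read after 1 h.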
JMJD2A Tudor inh – qHTS Assay for Inhibitors of JMJD2A-Tudor Domain; Lysine-specific demethylase 4A (Homo sapiens), O75164; AlphaScreen JMJD2A-Tudor / H3K4me3 peptide binding; hit rate 4.4% among 390,000; Potency, µM (top dose mostly 114 µM), usual class: inhibitors; further: nearly all actives have a fitted effect of over 50% in size
Six1-Eya2 blk – qHTS Assay for Inhibitors of the Six1/Eya2 Interaction; hit rate 0.56% among 360,000; AlphaScreen GST-Six1/His-Eya2 binding, biochemical; stronger effect = lower value; activity change, % (test concentration not listed); in the data active means activity change below about -65%; inconclusive means mostly about -30% to -63%
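Six1/Eya2 binding was read as AlphaScreen signal after compounds were pinned into GST-Six1 plus His-tagged Eya2 (5X stock 250/500 nM) in pH 8.0 Tris/NaCl/TCEP buffer, beads added, then incubated 1 h, 37 C, dark.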
HP1b binding inh – HTS for Inhibitors of HP1-beta Chromodomain Interactions with Methylated Histone Tails; hit rate 0.56% among 390,000; AlphaScreen HP1-beta / biotin-H3K9me3 peptide binding; Chromobox protein homolog 1 (Homo sapiens), P83916; AID 540317, 2011; Potency, µM (series often up to 114 µM), actives largely listed as inhibitors; further: nearly all actives have a fitted effect of over 70% in size
Target sequence (P83916 whole entry, looked up): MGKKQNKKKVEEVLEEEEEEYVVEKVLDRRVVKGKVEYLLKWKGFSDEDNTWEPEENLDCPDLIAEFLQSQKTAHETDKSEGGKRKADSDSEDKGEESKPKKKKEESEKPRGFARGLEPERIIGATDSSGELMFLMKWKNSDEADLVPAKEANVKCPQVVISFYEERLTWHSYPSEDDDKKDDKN
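HP1-beta protein (50 nM final) preincubated 30 min at room temperature with biotinylated H3(1-18)K9me3 peptide (50 nM) in PBS pH 7.4, 0.01% Tween-20, then compound added for 30 min. AlphaScreen streptavidin donor/nickel chelate acceptor beads (10 ug/mL final), 30 min dark, luminescence read.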
BAZ2B inh – qHTS Assay for Inhibitors of BAZ2B. Potency, µM (doses to about 114 µM), actives largely listed as inhibitors. Bromodomain adjacent to zinc finger domain protein 2B (Homo sapiens), Q9UIF8. AlphaScreen BAZ2B-H3K14Ac peptide displacement. hit rate 4.4% among 360,000; further: nearly all actives have a fitted effect of over 60% in size
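AlphaScreen displacement: compounds (up to 110uM) incubated 30 min at room temperature with a preformed 50 nM BAZ2B/50 nM biotinylated H3K14Ac peptide complex in PBS pH 7.4 with Tween-20. Donor and acceptor beads at 10 ug/mL final added, 20 min light-protected before reading.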
G9a inh – qHTS Assay for Inhibitors of Histone Lysine Methyltransferase G9a | Histone-lysine N-methyltransferase EHMT2 (Homo sapiens), Q96KQ7 | G9a H3K9 monomethylation, AlphaScreen, 2 h | Potency, µM (top dose mostly 102 µM), usual class: inhibitors | hit rate 8.8% among 350,000 | AID 504332, 2011; further: nearly all actives have a fitted effect of over 75% in size
Target sequence (Q96KQ7 913-1193 limits assumed): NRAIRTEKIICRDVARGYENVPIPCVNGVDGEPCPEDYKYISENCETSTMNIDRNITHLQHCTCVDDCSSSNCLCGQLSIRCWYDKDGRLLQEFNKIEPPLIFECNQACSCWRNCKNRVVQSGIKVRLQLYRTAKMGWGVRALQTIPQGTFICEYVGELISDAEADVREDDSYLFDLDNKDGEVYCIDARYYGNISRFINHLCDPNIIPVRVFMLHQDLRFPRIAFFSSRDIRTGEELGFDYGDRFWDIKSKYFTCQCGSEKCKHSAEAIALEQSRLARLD
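Signal arises when biotinylated H3K9 peptide, once monomethylated, bridges streptavidin donor and antibody-captured acceptor beads. Enzyme at 20 nM was preincubated 15 min with test compounds; peptide 500 nM and SAM 20 uM then reacted for 2 h.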
Hits are given with their value; 0 = inactive; ? = inconclusive; - = not tested or not shown; [ ] = another dose, or the depositor's remark. Sampled rows, rich in hits. Any-hit rate of the full collection: about 10%. Unless noted, the call rests on the fitted dose curve; in most records, active means well fitted inhibition curve with a large enough effect; inconclusive means small, poorly fitted or top-dose-only effect; inactive means no such curve, though single readings can be large or run the other way.

SMILES	CtBP-E1A inh	JMJD2A Tudor inh	Six1-Eya2 blk	HP1b binding inh	BAZ2B inh	G9a inh
C=C(C)Cn1c(-c2cccc([N+](=O)[O-])c2)n[nH]c1=S	0	8.9µM	0	0	0	13µM
CC(=O)Nc1c2sscc-2n(C)c1=O	-	-	-	-	-	0[12.7 µM]
COc1ccccc1-n1c(-c2ccco2)n[nH]c1=S	0	22µM	0	0	0	22µM
COc1cc2c(c(OC)c1OC)-c1ccc(OC)c(=O)cc1[C@H](NC(C)=O)CC2	-	-	-	-	-	0[21.5 µM]
CC1CCCCN1CCNS(=O)(=O)c1ccc2c(c1)oc(=O)n2C (centres undefined)	0	0	0	0	0	?
CC1=C(C(=O)O)N2C(=O)C(NC(=O)Cc3ccccc3)C2SC1 (centres undefined)	0	0	0	0	0	10µM
CC(C)Oc1ccc(C(=O)Nc2ccc3c(c2)CCCN3C(=O)c2cccs2)cc1	-	?	-	0	0	0
CCN1CCN(C(=O)Cc2ccccc2OC)CC1	0	0	0	0	0	0
COc1cccc(CN2CCN(C(=O)COc3ccc4ccccc4c3)CC2)c1	0	0	0	0	0	?
COc1cc(OC)c(OC)cc1CN1CCN(C(=O)COc2ccc3ccccc3c2)CC1	0	3.2µM	0	50µM	45µM	10µM
CN1C(=O)C(=Cc2cccnc2)C(=O)N(C)C1=O	0	0	0	0	0	-
Cc1cc(/C=C2\C(=O)NC(=O)N(c3cccc(F)c3)C2=O)c(C)n1-c1cc(C(=O)O)cc(C(=O)O)c1	0	79µM	?	0	45µM	-
CS(=O)(=O)N1CCC2(CCCN(Cc3ccncc3)C2)CC1	-	-	-	-	-	0[12.7 µM]
NC(=O)CSc1nc2cc(S(=O)(=O)N3CCOCC3)ccc2o1	0	0	0	?	-	-
Cc1cccc(OCC(=O)N2CCN(Cc3ccc([N+](=O)[O-])cc3)CC2)c1	0	10µM	0	?	0	0
CCCCCCCC(=O)OCC(COC(=O)CCCCCCC)OC(=O)CCCCCCC	0	0	0	0	0	0[0.501 µM]
CN1CCC2(CC1)C(C#N)=C(N)NC(S)=C2C#N	?	4µM	?	0	?	6.3µM
COP(=O)(OC)[C@@H](O)C(Cl)(Cl)Cl	-	-	-	-	-	0[21.5 µM]
CC(=NNC(=S)N1CC2CCC(CC2)C1)c1nccs1	-97	20µM	-89	?	-	-
CC1=C(C(=O)O)N2C(=O)C(NC(=O)c3nn(C)cc3[N+](=O)[O-])C2SC1 (centres undefined)	0	?	0	0	50µM	3.5µM
FC(F)(F)c1ccccc1CNCCc1c[nH]c2ccccc12	-	18µM	0	0	45µM	0[2.33 µM]
O=C1NC(=O)[C@]2(Cc3ccccc3N3CCN(c4ccccc4)CC32)C(=O)N1Cc1ccccc1 (some centres undefined)	0	?	0	0	0	5µM
Fc1ccccc1CNCCc1c[nH]c2ccccc12	0	45µM	0	?	56µM	?
COc1ccc(OCC(=O)N2CCN(C(C)C)CC2)cc1	0	1.4µM	0	?	56µM	10µM
C[C@]12CC[C@@H]3c4ccc(O)cc4C(=O)C[C@H]3[C@@H]1CC[C@@H]2O	0	0	0	0	?	0
SMILES	CtBP-E1A inh	JMJD2A Tudor inh	Six1-Eya2 blk	HP1b binding inh	BAZ2B inh	G9a inh
COc1ccccc1CN1CCN(C(=O)COc2ccccc2)CC1	0	3.2µM	0	?	?	?
CC(C)(O)C1O[C@H]2CC[C@@]3(C)[C@@](O)(CC[C@H]4Cc5c([nH]c6ccccc56)[C@@]43C)C2=CC1=O (some centres undefined)	-	-	-	-	-	0
CC1(C)C(O)CC(O)[C@]2(C)C1CC(O)[C@]1(C)C2CC[C@@]2(C)C(c3ccoc3)CC3OC312 (some centres undefined)	-	-	-	-	-	0[2.33 µM]
O=C1NC(=O)C2(Cc3ccccc3N3CCCC32)C(=O)N1Cc1ccccc1 (centres undefined)	0	0	0	0	0	35µM
CN(N)N=Nc1nc2c([nH]1)c(=O)n(C)c(=O)n2C	0	79µM	0	0	0	2.2µM
CC(=O)OCC1=C(C(=O)O)N2C(=O)C(NC(=O)CCCC(N)C(=O)O)C2SC1 (centres undefined)	-	-	-	-	-	0[2.33 µM]
C=C(C)Cn1c(-c2cccs2)n[nH]c1=S	0	5.6µM	0	0	0	14µM
O=[N+]([O-])c1cccc(O)c1	0	0	0	0	0	0[0.501 µM]
Cc1ccc(-n2nc3ccc(NC(=O)COc4ccccc4C)cc3n2)cc1	-	0	-	0	0	0
CN1C(=O)C(=Cc2ccc(OCC(=O)Nc3ccccc3)cc2)C(=O)N(C)C1=O	0	0	0	0	0	-
NC(=S)c1cn(C2OC(CO)C(O)C2O)c2ncnc(N)c12 (centres undefined)	-	0	0	0	0	10µM
c1coc(CNCCc2c[nH]c3ccccc23)c1	0	0	0	0	?	-
Cc1cc(/C=C2\C(=O)NC(=O)N(c3ccc(Br)cc3)C2=O)c(C)n1-c1cc(C(=O)O)cc(C(=O)O)c1	-	22µM	-84	?	56µM	20µM
CCN(CC)C(=O)Cn1cc(S(=O)(=O)CC(=O)NCc2ccc(C)cc2)c2ccccc21	0	0	0	0	-	-
COC(=O)N1CCC2(CCN(CC(C)C)CC2)CC1	-	-	-	-	-	0[12.7 µM]
O[C@H]1CCCC[C@H]1N1CCC(c2ccccc2)CC1	-	-	-	-	-	0[21.5 µM]
CCOc1ccc(NCc2cccn2-c2nnc(N3CCC(C(=O)NC(C)c4ccccc4)CC3)s2)cc1 (centres undefined)	-	?	-	0	0	?
O=P(Nc1c(Cl)cccc1Cl)(c1ccccc1)c1nc2c(s1)CCCC2 (centres undefined)	0	0	0	0	0	0[0.0925 µM]
S=c1[nH]nc(-c2ccco2)n1-c1cccc2ccccc12	0	40µM	0	0	0	?
CP(=O)(Nc1ccc(Cl)cc1)c1nc2c(s1)CCCC2 (centres undefined)	0	0	0	0	0	40µM
CCCCC(=O)c1c(O)c2ccccc2oc1=O	0	?	0	0	0	45µM
On1ccccc1=S	?	3.5µM	?	?	0	1.1µM
COc1ccc(C=C2C(=O)N(C)C(=O)N(C)C2=O)cc1CSc1ccccn1	0	?	0	0	0	45µM
Fc1ccc(CNCCc2c[nH]c3ccccc23)cc1	0	?	0	0	?	?
COc1ccc(C=C2C(=O)N(C)C(=O)N(C)C2=O)cc1COc1ccc(NC(C)=O)cc1	0	0	0	0	?	45µM
Cc1cc(/C=C2\C(=O)NC(=O)N(c3ccc(Cl)cc3)C2=O)c(C)n1-c1cccc(C(=O)O)c1	0	?	0	0	0	0[2.33 µM]
